esBAF inh: inhibitors of esBAF chromatin remodeling in mouse ES cells; Bmi1-luciferase knock-in reporter, 24 h; 100% = twice the neutral-well signal; reporter increase, % at 12.5 µM; 350,000 compounds, 2% hits; in the data active = activation above about 40%; inconclusive = no clear call, values can overlap the other calls;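 note: 0% = median of the plate's neutral control wells and 100% = double that signal; a rise in the Bmi1 reporter signal indicates esBAF inhibition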
HSF1 inh: HSF1 inhibition. NIH3T3-HGL HSE-luciferase, MG132-induced, luminescence 8 h; stronger effect = lower value. activity change, negative = inhibition, % at 7.5 µM (by protocol). 300,000 compounds, 0.77% hits. AID 2098;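 active = more than half of replicate wells show activity change below -50%, luminescence cut by over half; inconclusive = some wells, but at most half, below -50%; inactive = no replicate well below -50%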;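 note: luciferase reports HSF-1 transcriptional activity via heat shock element; 0% = median of DMSO wells and -100% = zero luminescence signal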
HSF1 activator: increases HSF-1 driven luciferase reporter signal; NIH3T3-HGL HSF-1 luciferase reporter, MG132, 8 h; 100% = twice DMSO control signal; activation, % at 9 µM; 300,000 compounds, 1.7% hits;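 active = mean replicate activation of at least 50% with a set share of replicates each reaching 50%; inconclusive = only one of those two conditions met; inactive = mean below 50% and too few replicates reaching it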;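 note: 0% = median of the neutral control wells and 100% = twice that signal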
SMARCA2 act: increases SMARCA2 function in MMTV reporter cells; MG213 cells, MMTV-luciferase reporter, dexamethasone, overnight; activation, % at 9.1 µM; 370,000 compounds, 1% hits; in the data active = activation above about 7.8%;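 note: 0% = vehicle wells and 100% = reference activator wells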
Wnt act: activators of Wnt/beta-catenin signaling; Wnt/beta-catenin reporter cell assay, activator, plate reader; AID 743398; 300,000 compounds, 1.2% hits; activation, % at 9.35 µM; in the data active = activation above about 30%, passing the limit was not always enough; inconclusive = no clear call, values can overlap the other calls;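 note: 0% = neutral control wells and 100% = positive control wells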
MITF TRPM1 HTS: MITF TRPM1 promoter activation in melanoma cells; SK-MEL-5 TRPM1-promoter luciferase, 24 h; % of positive control, neutral wells = 0; activation, % at 12.5 µM; 300,000 compounds, 0.75% hits;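 active = mean activation of at least 80% with every replicate also reaching 80%; inconclusive = mean reaches 80% but some replicate falls short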;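 note: 0% = neutral control wells and 100% = parthenolide positive control wells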
The depositor's hits bear a star; ? = inconclusive; . = no result given. Hits are enriched below; roughly 4.3% of the tested compounds scored in any of these assays.

SMILES	esBAF inh	HSF1 inh	HSF1 activator	SMARCA2 act	Wnt act	MITF TRPM1 HTS
COc1cccc(Nc2nc(-c3ccc(O)cc3)cs2)c1	35.9	2.0	38.5	2.1	.	90.3*
C[C@H](CO)N1C[C@H](C)[C@H](CN(C)Cc2cccc(C(=O)O)c2)Oc2ncc(C#CCN(C)C)cc2C1=O	2.7	.	.	.	.	.
C[C@@H](NC(=O)C[C@H]1C=C[C@H](NC(=O)C2CC2)[C@@H](CO)O1)c1ccccc1	-1.1	.	.	.	.	.
COc1cccc(/C=N/NC(=O)CSc2nnc(C)n2-c2ccccc2)c1O	-7.0	-0.5	-14.4	-5.3	.	-7.8
Nc1ccc2c(c1)C/C(=C/c1ccco1)C2=O	.	-6.0	10.6	1.9	66.5*	55.3
Cc1noc(C)c1S(=O)(=O)Nc1ccc2c(c1)CC(=O)N([C@@H](C)CO)C[C@@H](C)[C@@H](CN(C)S(=O)(=O)c1cn(C)cn1)O2	-0.4	.	.	.	.	.
Cc1ccc(SCc2nn(C)c(Cl)c2C=O)cc1	42.4*	29.1	29.0	4.2	5.7	54.0
COC(=O)c1cc(/C=C/c2ccccc2)[nH]n1	60.8*	10.5	44.0	7.2	5.6	66.5
Nc1ccc(C2(c3ccc(N)cc3)C(=O)Nc3ccccc32)cc1	-3.2	-5.7	-4.8	-1.8	-1.1	7.7
COc1ccc(-c2nc(C#N)c(NCc3ccco3)o2)cc1	39.3	16.3	25.1	-0.2	13.9	29.9
Cc1ccc(S(=O)(=O)/N=C(/Nc2ccc(O)c(C(=O)O)c2)c2ccccc2)cc1	0.4	.	.	-1.4	56.6*	-1.9
CCOC(=O)c1cn2nc(Oc3ccc(OC)cc3)ccc2n1	-0.8	0.2	20.4	-0.7	-3.9	1.9
CCCC#Cc1ccc2c(c1)O[C@@H](CN(C)C(=O)Nc1ccc(OC)cc1)[C@@H](C)CN([C@@H](C)CO)S2(=O)=O	7.7	.	.	.	.	.
CCN(CC)S(=O)(=O)c1cccc(-c2nnc(SCc3nc4ccccc4s3)o2)c1	.	39.8	62.2*	2.6	.	14.8
C[C@H]1CCCCO[C@@H](CN(C)Cc2ccc(C(=O)O)cc2)[C@@H](C)CN([C@@H](C)CO)C(=O)c2cc(NC(=O)Nc3ccc(F)cc3)ccc2O1	-13.5	.	.	.	.	.
CCOc1cc(N2CCOCC2)c(OCC)cc1NC(=O)c1cccc(N(C)C)c1	2.8	-51.3*	-59.6	-2.5	-2.4	5.0
Cc1ccc(CNc2ccc(N3CCOCC3)cc2)cc1	64.3*	-14.0	-9.0	-2.1	0.1	11.4
CC12CCC(c3c(CO)nn(-c4ccccc4)c31)C2(C)C (stereo not given)	-4.8	1.3	14.1	-1.6	.	.
NC(=O)C1CCN(c2nc(-c3cccc(N)c3)cs2)CC1	80.7*	.	.	3.4	8.6	52.3
Cc1cc(/C=C2/C(=O)NN(c3ccccc3)C2=O)c(C)n1-c1ccc(O)cc1	.	-69.2*	-69.4	-4.3	0.6	-1.4
CC(=O)Oc1ccc(Cl)cc1/C=C/c1ccc2ccccc2n1	.	46.1	60.2*	2.3	.	38.7
COc1ccc(Nc2nc(-c3cccs3)cs2)c(OC)c1	53.2*	-1.6	0.0	5.6	.	.
Cc1c(/C=N\NC(=O)c2c[nH]c3ccccc23)cnn1C	.	3.3	5.7	1.0	21.1	-4.4
O=c1c2c3c(sc2nc2n1CCCCC2)CCCCC3	61.6*	14.3	36.0	.	.	51.0
CCNC(=O)C[C@@H]1CC[C@H]2[C@@H](COc3ccc(NC(=O)Cc4ccccc4)cc3C(=O)N2C)O1	0.8	.	.	.	.	.
SMILES	esBAF inh	HSF1 inh	HSF1 activator	SMARCA2 act	Wnt act	MITF TRPM1 HTS
CC(C)NC(=O)N(C)C[C@@H]1Oc2ncc(-c3ccccc3F)cc2C(=O)N([C@H](C)CO)C[C@@H]1C	7.3	.	.	.	.	.
COCc1cn(CC[C@H]2CC[C@@H](NC(=O)Nc3ccccc3)[C@H](CO)O2)nn1	-0.4	.	.	.	.	.
CN(C)C(=O)C[C@@H]1C[C@@H]2c3cc(NC(=O)C4CCC4)ccc3O[C@@H]2[C@@H](CO)O1	6.0	.	.	.	.	.
O=C(Nc1ccc(N2CCOCC2)c(Cl)c1)c1ccc([N+](=O)[O-])o1	.	108.0	140.6*	3.4	-25.3	-63.2
Cc1nn(-c2ccccn2)c2c1-c1nc(N3CCOCC3)ncc1CC2	.	-2.2	-13.2	0.7	.	15.6
O=C1N=C(N2CCCCC2)SC1=C1CCCCC1	75.4*	9.8	33.9	-2.3	.	46.7
Cn1c2ccccc2c2ncn(CCC3=CCCCC3)c(=O)c21	74.4*	36.5	61.0*	6.1	.	.
CCOc1ccc(NC(=O)c2cccnc2SC)cc1	24.2	5.3	8.5	2.7	3.2	43.0
CCOC(=O)Cc1csc(NC(=O)c2ccc(C)cc2)n1	.	11.3	36.9	0.9	2.4	18.8
COCCCn1c(SCC(=O)Nc2ccc(C(C)=O)cc2)nc2ccccc2c1=O	65.7*	11.9	16.7	0.3	.	.
COc1ccc(-c2nc3c4ccccc4ccn3c2Cc2cccc(F)c2)cc1OC	41.4*	.	.	6.1	3.0	.
NC[C@@]12CCCC1C1CCC2C1 (stereo not given in full)	.	-14.4	-4.2	.	.	.
Cc1ccc(OCC(=O)Nc2ccc(N3CCN(S(C)(=O)=O)CC3)cc2)c(C)c1	-9.3	11.7	16.4	-0.2	0.3	6.5
O=C(N/N=C/c1cc(Br)cs1)c1ccc2c(c1)OCCO2	.	22.3	57.3*	5.2	-1.9	.
O=C(CNS(=O)(=O)c1ccc(Br)s1)NCc1ccccc1	-2.3	29.3	68.9*	0.1	-4.0	0.7
CNC[C@@H]1Oc2c(NC(=O)c3nc4ccccc4s3)cccc2C(=O)N([C@H](C)CO)C[C@@H]1C	5.9	.	.	.	.	.
CC(C)NC(=O)N[C@@H]1C=C[C@@H](CC(=O)NCCCN(C)C)O[C@@H]1CO	-0.7	.	.	.	.	.
S=C(NCc1ccc2c(c1)OCO2)Nc1ccc2nsnc2c1	56.1*	13.8	24.7	-4.7	-4.3	32.5
CCOC(=O)Cc1csc(NC(=O)c2ccc(S(=O)(=O)N(CCOC)CCOC)cc2)n1	.	3.9	4.6	0.4	37.2*	4.7
CCCc1cc(C(=O)Nc2nccs2)cs1	19.2	52.7	86.3*	6.5	.	95.0*
CCOc1ccc(-c2nnc(N)s2)cc1	60.4*	9.6	9.7	2.9	.	56.6
O=C(NCCc1c[nH]c2ccccc12)C(=O)c1c[nH]c2ccccc12	7.2	8.2	32.4	1.0	-0.4	6.0
CCOC(=O)c1c(-c2ccc(C)o2)csc1NC(=O)CN1CCCCC1	6.2	4.1	17.5	-0.9	-7.1	3.6
COc1cc(C(=O)O/N=C2\C=CC(=O)C(C)=C2)cc(OC)c1OC	-6.9	26.0	42.0	4.6	61.3*	.
COc1ccc2c(c1)CCc1c(C(=O)N3CCCCCC3)noc1-2	43.7*	14.0	28.1	3.3	.	121.0*
